12-hLO inh = 12-hLO (ALOX12) enzyme inhibition; 0.12% of 150,000 active; purified 12-hLO, xylenol orange hydroperoxide absorbance; Potency, µM (highest dose often 57.1 µM), without a hit: at the highest dose activity change, negative = inhibition, hits mostly inhibitors; active means well fitted inhibition curve with a large enough effect; inconclusive means small, poorly fitted or top-dose-only effect; further: potency means the concentration at half of the fitted maximal effect; nearly all actives have a fitted effect of over 55% in size
Target sequence (P18054 whole entry, looked up): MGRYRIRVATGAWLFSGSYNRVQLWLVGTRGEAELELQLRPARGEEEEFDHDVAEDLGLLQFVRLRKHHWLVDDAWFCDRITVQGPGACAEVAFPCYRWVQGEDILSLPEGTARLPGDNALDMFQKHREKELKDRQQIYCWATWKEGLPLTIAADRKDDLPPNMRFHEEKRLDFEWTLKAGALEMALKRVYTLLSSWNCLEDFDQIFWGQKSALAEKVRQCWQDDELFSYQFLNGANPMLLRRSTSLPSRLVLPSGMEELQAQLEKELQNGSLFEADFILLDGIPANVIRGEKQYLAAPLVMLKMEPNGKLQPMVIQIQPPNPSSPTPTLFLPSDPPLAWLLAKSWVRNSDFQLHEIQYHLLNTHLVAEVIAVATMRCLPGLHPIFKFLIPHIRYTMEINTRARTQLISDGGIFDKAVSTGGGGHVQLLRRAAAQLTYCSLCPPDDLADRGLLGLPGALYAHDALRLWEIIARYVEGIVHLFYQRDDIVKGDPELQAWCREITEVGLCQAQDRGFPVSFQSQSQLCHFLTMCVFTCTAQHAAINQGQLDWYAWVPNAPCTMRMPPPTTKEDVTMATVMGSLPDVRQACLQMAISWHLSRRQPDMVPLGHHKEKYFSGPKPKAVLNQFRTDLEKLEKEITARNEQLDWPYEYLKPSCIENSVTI
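Purified human 12hLO (150 nM), preincubated 15 min with compound, then 40 uM arachidonic acid for 30 min, room temperature, Hepes pH 7.0 with 0.01% Triton X-100. Hydroperoxide detected by ferrous iron/xylenol orange; 573/405 nm absorbance ratio gives reaction progress.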
PNC inhibitor = perinucleolar compartment assembly inhibition; PC3M PTB-GFP, PNC prevalence imaging, 16 h; hits give low values; activity change (PNC), negative = inhibition, % at 10 µM; 3.1% of 140,000 active; AID 2417;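 active means readout at or below -70, meaning at least 70% loss of cells showing the perinucleolar compartment, a nuclear body marking cancer cells; inconclusive means readout between -30 and a set limit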;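 further: plate controls were DMSO wells for no effect and camptothecin positive control wells for full effect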
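Compounds are pinned in duplicate onto adhered PC3M cells stably expressing GFP-tagged PTB and incubated 16 h at 37 C. Cells are then fixed, nuclei stained with Hoechst, and PNC-positive cells counted.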
HPGD inh = inhibitors of human 15-hydroxyprostaglandin dehydrogenase (HPGD); Potency, µM, for the others: at the top dose activity change, negative = inhibition, usual class: inhibitors; AID 894; purified HPGD, NADH fluorescence kinetic, PGE2 substrate; P15428; 4.3% of 150,000 active; further: potency means the concentration at half of the fitted maximal effect
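NADH formation kinetics: reaction with 30 uM PGE2 and 1 mM NAD+ (final), 20 nM enzyme, Tris-HCl pH 8 with Tween 20, after 15 min compound preincubation at room temperature. Fluorescence change, last versus first of five reads.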
ALDH1A1 block = ALDH1A1 (human) enzyme inhibition | 7.3% of 220,000 active | P00352 | Potency, µM (highest dose often 75.3 µM), without a hit: at the highest dose activity, negative = inhibition, usual class: inhibitors | Purified ALDH1A1, NADH fluorescence, propionaldehyde substrate;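 further: potency means the concentration at half of the fitted maximal effect; plate controls were no enzyme wells and a reference inhibitor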
Lamin A splicing = modulators of lamin A splicing; HeLa LMNA splicing GFP/RFP minigene ratio, 48 h; Potency, µM (series often up to 46.1 µM), for inactives: top-dose ratio change, negative = inhibition, hits mostly inhibitors; 0.01% of 200,000 active; AID 1487; active means well fitted inhibition curve with a large enough effect in the signal ratio, with a control signal flat, not every such curve was filed as active; inconclusive means small, poorly fitted or top-dose-only effect, or effect the other way, or a change in a side signal; the % refers to the signal ratio; further: potency means the concentration at half of the fitted maximal effect
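S3 HeLa stable clones carrying a lamin A-EGFP splicing minigene plus DsRed2 were seeded at 600 cells/well in Opti-MEM with 2% FBS, pin-dosed and incubated 48 h at 37°C. Acumen cytometry (488 nm) gave the GFP/RFP total-intensity ratio.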
* hit, by the source's call; ? = inconclusive; · = not tested or not shown; [ ] = remark or other dose. Shown are actives, neighbours in structure and some others; about 10% of the full set was active somewhere. Unless noted, the call rests on the fitted dose curve; in most records, active means well fitted inhibition curve with a large enough effect (not every such curve was filed as active); inconclusive means small, poorly fitted or top-dose-only effect, or another doubt; inactive means no such curve, though single readings can be large or run the other way. Unless noted, on the % scale 0 is the no-effect control and ±100 the full control effect.

SMILES	12-hLO inh	PNC inhibitor	HPGD inh	ALDH1A1 block	Lamin A splicing
COc1cccc(C(=O)Oc2cc3c4c(c2)C(C)=CC(C)(C)N4C(=O)C3=O)c1	-10%	47	28µM*	8.9µM*	?
CCC1C(=O)N=C(SCC(=O)NC2CCCCC2)NC1=O (configuration not stated)	·	·	·	25µM*	·
CCOC(=O)c1c(NC(=O)CSc2nnc(-c3ccccc3)o2)sc(C(C)=O)c1C	-2%	-20	18µM*	?	0%
O=C(Nc1cccc(S(=O)(=O)N2CCCCCC2)c1)c1ccc2c(c1)OCO2	-6%	?	-3%	-13%	?
O=C(CC1SC2=NCCN2C1=O)Nc1ccc(Cl)cc1 (configuration not stated)	-2%	-10	0%	7%	0%
Cc1ccc(C2CN=NC23CCc2ccccc2C3=O)cc1 (configuration not stated)	4%	16	32µM*	?	-2%
N#Cc1c(C(F)(F)F)cc(-c2ccc(Cl)c(Cl)c2)nc1SCCN1CCOCC1	-12%	14	25µM*	2%	3%
CC(C)C1Nc2ccc(S(N)(=O)=O)cc2C2C=CCC21 (configuration not stated)	-25%	?	-27%	20µM*	9%
O=C1O/C(=C/c2ccccc2)c2ccccc21	-2%	?	?	?	-3%
N#CC(C#N)=C1C=CC=CN1/C(=C\c1ccco1)C(=O)c1ccccc1	-5%	-2	22µM*	-7%	?
CCOC(=O)Cc1csc(SCC(=O)NC2CCCCC2)n1	-2%	28	?	1%	4%
CC1Cc2cc(S(=O)(=O)NCc3ccc(N(C)C)cc3)ccc2N1C(=O)C1CCC1 (configuration not stated)	·	·	·	·	4%[46 µM]
CCc1nc(C)cn1S(=O)(=O)c1cc(C)c(OC)cc1C	8%	-12	6%	10%	1%
CCOc1ccccc1CNS(=O)(=O)c1cc2c(cc1C)NC(=O)CO2	·	·	·	·	-2%[46 µM]
CCN1CCN(CC2CC3C=CC2C3)CC1 (configuration not stated)	-4%	3	-3%	?	-14%
COc1ccc(-c2coc3cc(OC(C)=O)cc(OC(C)=O)c3c2=O)cc1	0%	·	-29%	69%	?
Cc1ccc(C)c(CN2CCC(CNC(=O)C(CC(C)C)N3Cc4ccccc4C3=O)CC2)c1 (configuration not stated)	·	·	·	·	-20%[46 µM]
S=c1[nH]nc(CSCCOc2ccccc2)o1	·	·	·	20µM*	10%[46 µM]
COc1ccc(C2OCC3(COC(C)=O)C(C)C=C(C)C2C3C)cc1 (configuration not stated)	-3%	·	-2%	5%	·
COc1cc(C=O)c(Br)cc1OCC(=O)NCCc1ccccc1	·	·	·	-6%	-18%[46 µM]
Cc1nc2cnc(N(C)C)nc2n(C2CC2)c1=O	·	·	·	?	-1%
CCOC(=O)N1CCc2c(sc(NCc3ccc(N(C)C)cc3)c2C(=O)Nc2ccccc2OCC)C1	·	·	·	·	-29%[46 µM]
Cc1ccnc(SCC(=O)N2CCc3ccccc3C2)n1	·	·	·	18µM*	0%[46 µM]
CCCC(C)c1nnc(NC(=O)C(=O)OCC)s1 (configuration not stated)	·	·	·	7.9µM*	·
O=C(Nc1cccc(S(=O)(=O)N2CCCCCC2)c1)c1cc(=O)c2ccccc2o1	·	·	·	11µM*	-26%[46 µM]
SMILES	12-hLO inh	PNC inhibitor	HPGD inh	ALDH1A1 block	Lamin A splicing
Nc1nc(F)cc(N2CCCCCC2)n1	·	·	·	10%	·
C[C@H](NC(=O)c1ccc(Cl)c(Cl)c1)c1ccc(-c2ccccc2)cc1	-1%[11.4 µM]	·	-10%	5%[13.5 µM]	·
CCOc1ncccc1C(=O)Nc1ccc(Cl)c(S(=O)(=O)N2CCCC2)c1	·	·	·	4.5µM*	-9%[46 µM]
CC1(C)Cc2c(C#N)c(N)sc(=S)c2CS1	?	11	-12%	7.1µM*	12%
CC(C)(C)C1CCc2c(sc(NC(=O)C3CC=CCC3C(=O)O)c2C#N)C1 (configuration not stated)	-2%	?	16µM*	7.1µM*	?
O=C(c1ccccc1)c1c[nH]c(C(=O)NCc2cccnc2)c1	-1%	8	?	-1%	?
CCOC(=O)c1[nH]c2c(c1C)C(=O)CC(c1ccc(OC)c(OC)c1)C2 (configuration not stated)	0%	-20	-1%	11%	6%
Cc1cc2cc(CN(Cc3cccs3)C(=S)NCc3ccco3)c(=O)[nH]c2cc1C	-17%	49	?	?	-20%
CCCN1Cc2cccc(C(=O)NCc3ccc4c(c3)OCO4)c2C1=O	-11%	?	-9%	14µM*	3%
Cc1ccc(N2CC(NC(=O)c3ccc(S(=O)(=O)N4CCCC4)cc3)CC2=O)cc1C (configuration not stated)	·	·	·	·	0%[46 µM]
COc1cc(NC(=O)Cn2nc3c(cc2=O)CC(C)CC3)cc(OC)c1OC (configuration not stated)	·	·	·	·	-1%[46 µM]
O=C(CN1C(=O)C2(SCC(=O)N2c2cccc(Cl)c2)c2ccccc21)NC1CCCCC1 (configuration not stated)	·	·	·	·	0%[46 µM]
CCOC(=O)c1sc2nc(SCC#N)n(CCCN3CCCC3=O)c(=O)c2c1C	1%	?	?	0.79µM*	-22%
S=C(NCc1ccccc1)NCc1ccccc1	?	-22	14µM*	?	-1%
O=C(O)C/C(=C\c1ccccc1)C(=O)O	-3%[11.4 µM]	·	-14%	4%[13.5 µM]	·
CN(C)S(=O)(=O)c1cccc(C(=O)Nc2ccccc2[N+](=O)[O-])c1	-3%	-7	40µM*	?	?
O=c1c(-c2cccs2)nc2cnc(N3CCOCC3)nc2n1-c1ccccc1	·	·	·	?	12%
Cc1ccc(N(Cc2cccs2)C(=O)c2ccco2)cc1	·	·	·	·	28%[46 µM]
Cc1ccc2nc3c(cc(C#N)c(=O)n3CCN3CCOCC3)c(=O)n2c1	-3%	-122*	·	?	-3%
COc1ccc(OC)c(S(=O)(=O)N2CCC(C(=O)N3CCc4ccccc4C3)CC2)c1	-5%	3	22µM*	?	-16%
O=C(c1ccco1)N1CCN(C(=O)c2cccc3c2C(=O)N(C2CCCCC2)C3)CC1	1%	-5	-1%	10µM*	5%
N[C@@H]1C=CC=C(C(=O)O)C1	-1%	·	·	·	·
CCCCc1nnc(NC(=O)Cn2cnc3ccccc3c2=O)s1	·	·	·	-16%	8%[46 µM]

Bioassay records: PubChem, National Center for Advancing Translational Sciences (NCATS)
